Laboratory results from the supplement of paper PMC11219838.

What follows are molecules tested on Caenorhabditis elegans L1 (N2) (assay: survival and reproduction score of C. elegans L1 (0: 0-10 living worms, 1: 11-20, 2: 21-50, 3: >50, 4: overgrown) (score 0-4); higher = more worms, less nematicidal, active = 1 or less; extreme values may be limits of the assay). Details: 60 µM; 6 days; temperature: 20 °C.
Outline: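 In liquid NGM with E. coli HB101, approximately 20 synchronized C. elegans N2 L1s per 96-well well were exposed to compound at 60 µM final (0.6% v/v DMSO) for 6 days at 20 °C with shaking at 200 rpm in sealed plates. Survival and reproduction were judged under a dissection microscope as an ordinal rating of living worms per well. Ratings went from 0 (0–10 worms) to 4 (overgrown, starved) and were averaged over two biological replicates.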

Compound	survival and reproduction score
CCOc1ccccc1-c1nnc(SCC(=O)Nc2ccccc2)o1	4 (inactive)
Cc1ccc(-c2noc(-c3cc(C)cc(C)c3)n2)cc1	4 (inactive)
COc1ccc(CC(=O)Nc2ccc(-c3noc(COc4cccc(C)c4C)n3)cc2)cc1	4 (inactive)
c1ccc(-c2noc(COc3ccc4c(c3)CCCC4)n2)cc1	4 (inactive)
COC(=O)c1ccc(CSc2nnc(-c3cccnc3)o2)cc1	4 (inactive)
CC(Oc1ccccc1)c1nc(-c2ccccn2)no1 (stereo not drawn)	4 (inactive)
Clc1ccc(OCc2ccccc2)c(-c2nc(-c3cccnc3)no2)c1	4 (inactive)
Cc1ccc(C(=O)CSc2nnc(-c3ccco3)o2)o1	4 (inactive)
CCOc1ccc(-c2noc(-c3ccncc3)n2)cc1OC	4 (inactive)
Cc1cc(OC(C)c2nc(-c3ccccn3)no2)ccc1Cl (stereo not drawn)	2 (inactive)
c1coc(-c2nc(-c3cccs3)no2)c1	0 (active)
COc1ccccc1NC(=O)c1ccccc1-c1nc(-c2ccc(Cl)cc2)no1	4 (inactive)
Fc1ccc(-c2nc(-c3ccc(Cl)cc3)no2)cc1	4 (inactive)
CCOC(=O)c1ccc(OCc2nc(-c3cccs3)no2)cc1	4 (inactive)
O=C(Nc1cccnc1)c1ccccc1-c1nc(-c2ccc(Cl)cc2)no1	4 (inactive)
COc1cccc(-c2nnc(SCc3ccccc3C)o2)c1	4 (inactive)
CCCCc1nc(-c2ccc(-c3ccc(C)cc3)nc2OC)no1	4 (inactive)
O=C(CSc1nnc(-c2ccccc2)o1)NCc1ccccc1	4 (inactive)
c1coc(-c2nnc(-c3ccco3)o2)c1	4 (inactive)

Compound	survival and reproduction score
CSc1ccccc1-c1nc(-c2cccnc2)no1	4 (inactive)
Brc1ccc(OCc2nc(-c3cccnc3)no2)cc1	4 (inactive)
COc1ccc(Cl)cc1NC(=O)CSc1nnc(-c2ccco2)o1	4 (inactive)
CC(C)CCC(=O)Nc1ccccc1-c1nc(-c2ccncc2)no1	4 (inactive)
COc1ccccc1-c1nnc(SCC(=O)Nc2ccc(F)cc2)o1	4 (inactive)
Cc1cc(OCc2nc(-c3cccnc3)no2)c(C)cc1Br	4 (inactive)
O=C(CSc1nnc(-c2ccco2)o1)Nc1ccc(Br)cc1	4 (inactive)
O=C(c1ccccc1-c1nc(-c2ccccc2)no1)N1CCCCC1	4 (inactive)
COc1nc(C)ccc1-c1noc(-c2ccccc2Cl)n1	4 (inactive)
CNC(=O)c1ccccc1-c1nc(-c2ccccc2Cl)no1	4 (inactive)
CCOc1ccccc1-c1nc(-c2ccc(Br)cc2)no1	3 (inactive)
O=C(CSc1nnc(-c2cccc(Br)c2)o1)c1ccccc1	4 (inactive)
Clc1ccc(CSc2nnc(-c3ccccc3)o2)cc1Cl	4 (inactive)
CCSc1nnc(-c2ccc(Cl)cc2)o1	0 (active)
COc1cccc(-c2noc(CSc3ccc(Cl)cc3)n2)c1	4 (inactive)
CC(=O)Nc1ccc(-c2nc(-c3ccccc3)no2)cc1	4 (inactive)
CC(C)Oc1ccc(-c2nc(-c3ccccc3)no2)cc1	0 (active)
O=S(=O)(CCC(F)=C(F)F)c1ncc(Cl)s1 [fluensulfone]	4 (inactive)
Clc1cccc(-c2nc(-c3ccncc3)no2)c1	0 (active)
